Where a chain is given by its changes, count along the chain named. In all, about 5,800 sequences were measured (“enrichment r”: median about 0.54, highest 2% from about 16 on). The entries come from a sample that favours the highest values as a whole.
B1: chr8:7990417:7990620:-|CDS|ENSG00000205989|control|control|control (ssRNA)
RNA: GGGAGUUCUACAGUCCGACGAUCGAUGUCUGCAACAUAGUAGAAGAUCAAAUUGGUGCCUGCCGAAGAAGGAUGAAGUGCUGUAGAGCAUGGUGGAUUUUAAUGCCAAUUCCAACACCACUUAUCAUGUCAGAUUAUCAAGAACAACAGAGGAUUGAGCAUCA
B2: chr20:37241422:37241523:+|3pUTR|ENSG00000118705|msi1_unk|FALSE|overlapping (ssRNA)
RNA: GGGAGUUCUACAGUCCGACGAUCGUAUGAGAAGAAAAAUGGAAAAAAAAAACUUUAUUUAAAAAAGAAAAAAGUCCAGAUUGUAGUUAUACUUUUGCUUGUUUUUCAGUUUCCCCAACACACAGCAGAUACCUGGUGAGCUCACAACAGAGGAUUGAGCAUCA
B3: chr8:80500255:80500365:+|CDS|ENSG00000205189|unk|total|mutant (ssRNA)
RNA: GGGAGUUCUACAGUCCGACGAUCGAAAAACCAAACUACAAAAAGAUUUAUUUAUAAUAUUCCACCUAAUAAUGAAACGAAUUCCGAAGAUUGCUCAGUAAUGCAGCCACCUGUUGCCUAUCCAGAAGAAAAUACACUACUCAUCAACAGAGGAUUGAGCAUCA
B4: chr2:30158716:30158817:+|CDS|ENSG00000119801|msi1|total|mutant (ssRNA)
RNA: GGGAGUUCUACAGUCCGACGAUCGUUUGCCACUGAAGACAGCCAGCGAUAUAAGGAAGGCCGCGUGAUCCUGGAACGUGCUCCCGUUCGAGAGAGUGAGGGCUUUGAGGAGCAUGUACCAUCUGAUAACUCUUGAAGAUACAGCAACAGAGGAUUGAGCAUCA
B5: chr5:115137525:115137627:-|CDS|ENSG00000152503|unk|FALSE|unique (ssRNA)
RNA: GGGAGUUCUACAGUCCGACGAUCUUUAGCAGAAGAGGCUAUUCUUUGUUUUAUCUUAGUGUAAUGGAGAUACUGUUUUUUCUUAGUGUAAUGGAGAGAGGGCUAAAGAAGAAGCAAUUACACAUUUUGAAAAGCUCUUUGAAGCAACAGAGGAUUGAGCAUCA
B6: ENSG00000115904:stop:overlap|stop_codon|ENSG00000115904|stop_codon|NA|stop_codon (ssRNA)
RNA: GGGAGUUCUACAGUCCGACGAUCUUUUGCAACGAAUGGAAGAAUUUAUUGGAACAGUAAGAGAGCUGUACAGCCAUCAGAAUUAGUUGGAAGUGUGUGGACAAAAGAAGACAAAGAAAUUAACUCUCCUAAUCUUCUGAAAAUCAACAGAGGAUUGAGCAUCA
B7: chr5:52955293:52955406:+|3pUTR|ENSG00000213949|unk|total|mutant (ssRNA)
RNA: GGGAGUUCUACAGUCCGACGAUCUACCAACCAGUGUGAGCUGACUUCAGCACACCACUGAGACAGAUUACACGACCGACAGACCGACCGACCGACCGACCGACCGACCGACCGACCGACCGACCGAUAUUGACCGAGAACAUGCAACAGAGGAUUGAGCAUCA
B8: chr5:52955293:52955406:+|3pUTR|ENSG00000213949|unk|FALSE|unique (ssRNA)
RNA: GGGAGUUCUACAGUCCGACGAUCUACCAACCAGUGUGAGCUGACUUCAGCACACCACUGAGACAGAUUACACGAUAGACAGAUAGAUAGAUAGAUAGAUAGAUAGAUAGAUAGAUAGAUAGAUAGAUAUUGAUAGAGAACAUGCAACAGAGGAUUGAGCAUCA
B9: ENSG00000136451:be:win_1001|CDS|ENSG00000136451|bound_else_gene|NA|bound_elsewhere_windowed (ssRNA)
RNA: GGGAGUUCUACAGUCCGACGAUCACCAAAAGCAGCAGCAGCAGCAGCAGCAGCAGCAGCAGCAGCAGCAACAACAACAACAACAACAUGUGACAAGCUGGCCAGGGAAGCAAGUAGAAACACUGAGACUGUGGGAAGAAGCUGCAACAGAGGAUUGAGCAUCA
B10: chr15:56434137:56434395:-|CDS|ENSG00000138587|control|control|control (ssRNA)
RNA: GGGAGUUCUACAGUCCGACGAUCAGAGGAAGAGGAGAACUUUAGAAAAACUAUGCUAGCUAAAUUUGCUGAGGAUGAUCGAAUAGAAUUAAUGAAUGCUCAGAAACAAAGAAUGAAGCAGCUGGAACACAGGAGGGCUGUGGACAACAGAGGAUUGAGCAUCA
B11: chr12:122341087:122341188:-|CDS|ENSG00000130779|unk|total|mutant (ssRNA)
RNA: GGGAGUUCUACAGUCCGACGAUCAGAAUUUGCUGAACUAAAAACACAAACCGAGAAAAUGAGACCCGAUUACCAACACGAAACCGAAAAUUUGCAGAAUCAACAAGACUCUGAACGGGCUGCCCAUGCUAAAGAGAUGGAAGCCAACAGAGGAUUGAGCAUCA
B12: chr12:122341087:122341188:-|CDS|ENSG00000130779|unk|FALSE|bound_elsewhere (ssRNA)
RNA: B11 RNA with C50U, C51A, C65U, C66A, C83U, C84A
B13: chr5:136977529:136977630:-|3pUTR|ENSG00000152377|msi1|FALSE|unique (ssRNA)
RNA: GGGAGUUCUACAGUCCGACGAUCACAAGCCAUCUCUUUCAUUUCUGCUUGAAGCCCCUUGGCUGCAGCAAUCCUGUCUGCCAUAGGUUUCUUCCUUCCUUACCUACUCAAGGGCUUUUUCUAAGGCAUGCACACAUAUCUCCUCAACAGAGGAUUGAGCAUCA
B14: chr12:100625254:100625355:+|3pUTR|ENSG00000139354|unk|total|mutant (ssRNA)
RNA: GGGAGUUCUACAGUCCGACGAUCAUAUGUAUUAAAUAUGGAGUUCAUAUACCUGCUAAUAUCAACGGUGGUGCUCUUACUAUCCGUUAAUUGCAUUUUGGUUAAAAAAAAAAAAGCAACAGUUUGGCACUUGUCCUACAAAAGCAACAGAGGAUUGAGCAUCA
B15: chr3:48857559:48857660:-|3pUTR|ENSG00000178537|unk|total|mutant (ssRNA)
RNA: GGGAGUUCUACAGUCCGACGAUCGGCUGAAGGCUGCUCAAGUUCACUUCUGGAUGCUGGAAGCUGUCGUUGAGGAGAAGGAGCCGUAAGCAGAACUAAGCAGUCUUGGAGGGCAAGGGGAGGGGAAUGGUGAGAUCCGAGCCCCAACAGAGGAUUGAGCAUCA
B16: chr2:20282997:20283108:-|CDS|ENSG00000055917|unk|total|mutant (ssRNA)
RNA: GGGAGUUCUACAGUCCGACGAUCACUAAUCUGCAAUCUAAUUCAUUUUAUGGAAGCAGUUCUUUGACUAACCGCUCCCAGAGCCGUUCUUUAUUUUCUCAUGGACCUGGUCAACCUGGAAGUACAUCUCUUGGCUUUGGAAGUCAACAGAGGAUUGAGCAUCA
B17: chr17:10306458:10306629:-|CDS|ENSG00000006788|control|control|control (ssRNA)
RNA: GGGAGUUCUACAGUCCGACGAUCCCACCUGGAGCGGAUGAAGAAGAACCUGGAGCAGACGGUGAAGGACCUGCAGCACCGUCUAGAUGAGGCUGAACAACUGGCGCUGAAGGGCGGGAAGAAGCAGAUCCAGAAACUGGAGAACAACAGAGGAUUGAGCAUCA
B18: ENSG00000186472:stop:overlap|stop_codon|ENSG00000186472|stop_codon|NA|stop_codon (ssRNA)
RNA: GGGAGUUCUACAGUCCGACGAUCUUUCUUGUAAAUGGAAAUUUUAUCAUGUGUAUAGAUUCUGUAGCAUGCUUUUCUUUAUUUAGUUUUACUUUAUUCCUUUAUUGUUCUGUUUCUUGAUUGUUUGCUUGAUUUGUUUGGUGUCAACAGAGGAUUGAGCAUCA
B19: chr17:57972098:57972209:-|3pUTR|ENSG00000136451|unk|total|mutant (ssRNA)
RNA: GGGAGUUCUACAGUCCGACGAUCCCCGAAUGUGGUUGUCAGAACCCUGAAAGUAUCCGUUCUAAAAAAAAAAAGAUAUAUACCCGAAGUAAUUGUUUUAUCAAUUCAUUGUAUAAUAAACAGGAGUGAGACUUCAUUGUAUGACAACAGAGGAUUGAGCAUCA
B20: ENSG00000136451:be:win_3801|3pUTR|ENSG00000136451|bound_else_gene|NA|bound_elsewhere_windowed (ssRNA)
RNA: GGGAGUUCUACAGUCCGACGAUCACCCCUAAGCUAGAAUGUGGUUGUCAGAACCCUGAAAGUAUUAGUUCUAAAAAAAAAAAGAUAUAUACUAGAAGUAAUUGUUUUAUCAAUUCAUUGUAUAAUAAACAGGAGUGAGACUUCCAACAGAGGAUUGAGCAUCA
B21: chr7:152122106:152122213:+|3pUTR|ENSG00000178234|unk|total|mutant (ssRNA)
RNA: GGGAGUUCUACAGUCCGACGAUCAGUGGUUUUUAUCUGAUCAGGAACUUGUCAUGAUUUCCUUUCUCCGACUUCACCGGAGACCGUGCUUUAAAAAAAAAAAAAACUUCUAUUAUUUGUUCCGUAUGUUGUAAGCCGAUCAUUCAACAGAGGAUUGAGCAUCA
B22: chr8:72021249:72022905:-|three_prime_utr|ENSG00000104321|control|control|control (ssRNA)
RNA: GGGAGUUCUACAGUCCGACGAUCGCAGAUAUGUUCAAAUUGGACUGGACUUUGAUGAGAUAUAAUCUCAUUAUUUGAAUGGGUAGAAAAUGAAUUUGCUAGAACACACAUUUUUAAUGAAAAGAAGUAAUAAAUGUAACUAUUCAACAGAGGAUUGAGCAUCA
B23: ENSG00000136451:be:win_3751|3pUTR|ENSG00000136451|bound_else_gene|NA|bound_elsewhere_windowed (ssRNA)
RNA: GGGAGUUCUACAGUCCGACGAUCCUCCACAGUGGUCCAAGGAGCAGUCCUCAGUGGGGGCAGGUGUGGGCCCUACCCCUAAGCUAGAAUGUGGUUGUCAGAACCCUGAAAGUAUUAGUUCUAAAAAAAAAAAGAUAUAUACUACAACAGAGGAUUGAGCAUCA
B24: chr1:67413009:67413110:-|3pUTR|ENSG00000142864|unk|FALSE|unique (ssRNA)
RNA: GGGAGUUCUACAGUCCGACGAUCCUGAAUUUUAUCUGUUUUAAAAAUGAACUUCUCCCGCUACACAGAAGUAACAAAUAUGGUAGUCAGUUUUGUAUUUAGAAAUGUAUUGGUAGCAGGGAUGUUUUCAUAAUUUUCAGAGAUCAACAGAGGAUUGAGCAUCA
B25: chr7:152122106:152122213:+|3pUTR|ENSG00000178234|unk|FALSE|unique (ssRNA)
RNA: B21 RNA with C67U, C68A, C76U, C77A, C83U, C84A, C121U, C122A, C135U, C136A
B26: chr1:67413009:67413110:-|3pUTR|ENSG00000142864|unk|total|mutant (ssRNA)
RNA: B24 RNA with U83C, A84C, U99C, A100C, U113C, A114C
B27: chr18:2804133:2804242:+|3pUTR|ENSG00000101596|unk|FALSE|unique (ssRNA)
RNA: GGGAGUUCUACAGUCCGACGAUCGGUUAAAGAGAAAUGACUUUUUAGGAACUAGACUUGAACGUAUAAUUAAUAUGUGGAACUAGUUUGCUUUUAUAAUUCAUUGUAUCAAGAAGGAGUCAUGUUUUAAAUCCAAGGCAUUGACAACAGAGGAUUGAGCAUCA
B28: chr17:57972098:57972209:-|3pUTR|ENSG00000136451|unk|FALSE|bound_elsewhere (ssRNA)
RNA: B19 RNA with C25U, C26A, C56U, C57A, C83U, C84A
B29: chr3:45823315:45826332:-|three_prime_utr|ENSG00000163818|control|control|control (ssRNA)
RNA: GGGAGUUCUACAGUCCGACGAUCUCAGGCAUGUAUUUUGAAAAGCAUUUUGUCAUAUCCCCUCUCCUUAUUUUUCUAAUAUUUAGACUUUGAAUAUUUAGAACUAGAGUUCCUAUUUUCAGCUAGUUGAAAACAGAGAAAACCCAACAGAGGAUUGAGCAUCA

These binders were tested against MSI1 full-length (mouse, UniProt Q61474 1-362) (assay: nsRBNS (natural sequence RNA bind-n-seq); RBNS binding buffer (assumed for nsRBNS): 25 mM Tris pH 7.5, 150 mM KCl, 3 mM MgCl2, 0.01% Triton X-100, 500 ug/ml BSA, 20 U/ml SUPERase-In, 4 C; UNK is unkempt and MSI1 is Musashi-1; names of the RNAs are library labels; protein concentration not given here; high values mean tight binding).
Sequence of MSI1 full-length (Q61474 whole entry): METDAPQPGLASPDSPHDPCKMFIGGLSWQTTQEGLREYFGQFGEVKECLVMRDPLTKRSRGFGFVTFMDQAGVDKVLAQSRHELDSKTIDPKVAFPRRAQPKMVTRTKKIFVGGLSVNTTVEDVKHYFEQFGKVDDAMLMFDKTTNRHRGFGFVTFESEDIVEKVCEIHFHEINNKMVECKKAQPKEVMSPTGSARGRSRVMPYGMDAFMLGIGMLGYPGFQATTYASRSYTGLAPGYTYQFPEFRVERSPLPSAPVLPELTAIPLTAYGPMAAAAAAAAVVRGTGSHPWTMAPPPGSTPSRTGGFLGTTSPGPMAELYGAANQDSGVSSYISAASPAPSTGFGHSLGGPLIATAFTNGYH

Row | Binder | binding signal
1 | B1 | 0.446 enrichment R
2 | B2 | 1.41 enrichment R
3 | B3 | 3.62 enrichment R
4 | B4 | 0.472 enrichment R
5 | B5 | 2.18 enrichment R
6 | B6 | 1.25 enrichment R
7 | B7 | 0.369 enrichment R
8 | B8 | 67 enrichment R
9 | B9 | 0.597 enrichment R
10 | B10 | 3.42 enrichment R
11 | B11 | 0.402 enrichment R
12 | B12 | 16.5 enrichment R
13 | B13 | 0.506 enrichment R
14 | B14 | 0.371 enrichment R
15 | B15 | 0.595 enrichment R
16 | B16 | 0.305 enrichment R
17 | B17 | 0.485 enrichment R
18 | B18 | 0.35 enrichment R
19 | B19 | 0.711 enrichment R
20 | B20 | 16.4 enrichment R
21 | B21 | 1.74 enrichment R
22 | B22 | 2.75 enrichment R
23 | B23 | 1.89 enrichment R
24 | B24 | 41.4 enrichment R
25 | B25 | 20.2 enrichment R
26 | B26 | 0.413 enrichment R
27 | B27 | 1.24 enrichment R
28 | B28 | 29.3 enrichment R
29 | B29 | 5.79 enrichment R

From paper PMC12136788
